Compound activity deposited in PubChem BioAssay by National Center for Advancing Translational Sciences (NCATS).
BAZ2B block: blocks human BAZ2B; Q9UIF8; AlphaScreen BAZ2B-H3K14Ac peptide displacement; Potency, µM (series often up to 114 µM), actives largely listed as inhibitors; hit rate 4.4% among 360,000; AID 504333; also: nearly all actives have a fitted effect of over 60% in size
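Protein-peptide AlphaScreen: BAZ2B 50 nM, b-H3K14Ac 50 nM, 1x PBS pH 7.4 + 0.01% Tween-20. Preincubation 30 min RT; cpd 30 min RT (top 110 uM); beads 20 min RT, light-protected.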
G9a inh: G9a (human) methyltransferase inhibition | Q96KQ7 | G9a H3K9 monomethylation, AlphaScreen, 2 h | hit rate 8.8% among 350,000 | Potency, µM (doses to about 102 µM), usual class: inhibitors; also: nearly all actives have a fitted effect of over 75% in size
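G9a (20 nM) was preincubated 15 min with compound, then reacted 2 h at room temperature with 500 nM biotin-H3K9 peptide and 20 µM SAM. Monomethyl-H3K9 detected by AlphaScreen using anti-H3K9me1 antibody.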
JMJD2A Tudor inh: inhibitors of human JMJD2A Tudor domain; O75164; AlphaScreen JMJD2A-Tudor / H3K4me3 peptide binding; Potency, µM (doses to about 114 µM), usual class: inhibitors; hit rate 4.4% among 390,000; AID 504339; also: nearly all actives have a fitted effect of over 50% in size
CtBP-E1A blk: blocks the CtBP interaction with E1A | AlphaScreen GST-E1A/His-CtBP binding, 1536-well; hits give low values | hit rate 0.49% among 340,000 | activity change, % (no concentration beside the values) | AID 651724; in the data active = activity change below about -65%; inconclusive = mostly about -30% to -63%
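Steps: dispense buffer (Tris pH 8.0, NaCl 300 mM, TCEP 1 mM, BSA, Tween 20); add 5X protein mix (GST-E1A, His-CtBP, 125 nM each); pin 23 nL compound; 2 h at 37 °C, dark; add 5X beads (50 ug/mL); 1 h; read.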
HP1b chromo inh: inhibitors of HP1-beta chromodomain binding to methylated histone tails | hit rate 0.56% among 390,000 | AlphaScreen HP1-beta / biotin-H3K9me3 peptide binding | P83916 | Potency, µM (doses to about 114 µM), hits mostly inhibitors | AID 540317; also: nearly all actives have a fitted effect of over 70% in size
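HP1-beta protein (50 nM final) preincubated 30 min at room temperature with biotinylated H3(1-18)K9me3 peptide (50 nM) in PBS pH 7.4, 0.01% Tween-20, then compound added for 30 min. AlphaScreen streptavidin donor/nickel chelate acceptor beads (10 ug/mL final), 30 min dark, luminescence read.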
Six1-Eya2 blk: Six1/Eya2 interaction inhibition; Q15475+O00167; AID 651725; AlphaScreen GST-Six1/His-Eya2 binding, biochemical; hits give low values; activity change, % (test concentration not listed); hit rate 0.56% among 360,000; in the data active = activity change below about -65%; inconclusive = mostly about -30% to -63%
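Compounds are tested against tagged Six1 and Eya2 proteins bridged by glutathione donor and nickel acceptor beads; after a one-hour incubation at 37 °C without light, AlphaScreen emission is recorded.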
Numbers stand for hits; . = inactive; ? = inconclusive; / = not tested or not shown; [ ] = another dose, or the depositor's remark. Rows were chosen to be rich in hits. Some 10% of all compounds tested hit in one or more screens of this group. Unless noted, calls follow the shape of the dose curve; as a rule, active = well fitted inhibition curve with a large enough effect; inconclusive = small, poorly fitted or top-dose-only effect; inactive = no such curve, though single readings can be large or run the other way.

SMILES	BAZ2B block	G9a inh	JMJD2A Tudor inh	CtBP-E1A blk	HP1b chromo inh	Six1-Eya2 blk
COc1ccc(Nc2nnc(SC(C(=O)Nc3cc(C)ccc3C)c3ccccc3)s2)cc1 (stereo not drawn)	.	50.1µM	.	.	.	.
CCc1ccc(N2CC(C)Cn3c2nc2c3c(=O)n(CC(=O)O)c(=O)n2C)cc1 (stereo not drawn)	.	.	.	/	.	/
Cc1ccc2c(c1)c1c(c(=O)n(-c3ccccc3)c(=O)n1CC(=O)NCCC1=CCCCC1)n2C	.	.	.	/	.	/
C#CCOc1c(Br)cc(/C=C2/C(=O)ON=C2C)cc1OCC	?	44.7µM	.	.	.	.
CCOC(=O)C1CCN(S(=O)(=O)c2ccc3c(c2)CC(=O)N3C)CC1	.	45µM	?	.	.	.
CCOc1ccc(S(=O)(=O)NCCC(=O)N2CCN(c3ccc(OC)cc3)CC2)cc1	?	45µM	?	.	?	.
CN(C)C(=S)N=Nc1[nH]c2ccccc2c1O	.	7.9µM	.	/	.	.
Cc1ccc2scc(N3CCN(c4ccc(F)cc4)CC3)c(=O)c2c1	?	.	?	/	.	/
CC(=O)c1cc2c(cc1NC(=O)CCn1cnnn1)OCO2	.	40µM	.	.	.	.
O=c1c2ccccc2nc(-c2ccc(Cl)cc2Cl)n1O	?	.	.[11.4 µM]	/	.	.
Cc1c(C(=O)N2CCC(C)CC2)c(S(=O)(=O)NCc2ccc(Cl)cc2)c(C)n1C	?	.	.	/	.	/
COc1ccc(Cl)cc1NC(=O)CN(C)CC(=O)Nc1ccccc1N1CCOCC1	.	.	.	.	.	.
Cc1ccc(CCNC(=O)CCCc2nnc3n(C)c(=O)c4sccc4n23)cc1	.	.	.	/	.	/
Cc1cccc(NC(=O)c2sc3nc(-c4ccccc4)cn3c2C)n1	.	?	.	.	.	.
COc1cc(C(=S)N2CCOCC2)ccc1OC(=O)c1ccccc1	.	40µM	.	.	.	.
CCOC(=O)N1CCN(c2ccc(O)cc2)CC1	.	2.82µM	35.5µM	.	.	.
CCc1cccc(CC)c1NC(=O)c1c(C)oc2ccc(O)c(CN3CCN(C)CC3)c12	.	.	.	/	.	/
O=C(Nc1nccs1)c1ccc(CSc2nnnn2-c2ccccc2)cc1	.	.[12.7 µM]	.	-79	.	-68
Cc1ccc(-n2c(SCc3nc(-c4ccccc4C)no3)nnc2-c2ccncc2)cc1C	.	.	.	/	.	/
O=c1c2cn[nH]c2[nH]c(=S)n1-c1cccc(Cl)c1	.	32µM	.	.	.	.
COc1ccccc1NC(=O)CSc1nnc(NC(=O)NC2CCCCC2)s1	.	.	.	/	.	/
CCC(=O)N1N=C(c2ccc(C)cc2)CC1c1ccco1 (stereo not drawn)	.	44.7µM	.	.	.	.
Cn1c(N2CCOCC2)nc(-c2ccccc2)c1-c1ccccc1	?	50.1µM	.	.	.	.
CCc1ccc2[nH]c(C(=O)Nc3ccc(C)c(F)c3)cc2c1	.	.[2.33 µM]	.	.	.	.
O=C(O)c1cccnc1SC1CC(=O)N(c2ccccc2)C1=O (stereo not drawn)	.	56µM	.	.	.	.
SMILES	BAZ2B block	G9a inh	JMJD2A Tudor inh	CtBP-E1A blk	HP1b chromo inh	Six1-Eya2 blk
COc1ccc(C2NC(=O)c3sc(=S)n(-c4ccccc4)c3N2)cc1 (stereo not drawn)	.	.[12.7 µM]	.	.	.	.
COc1ccccc1-c1nnc(SCC#CCOC(=O)c2ccc(F)cc2)o1	/	/	.	/	/	/
O=C(COc1cccc2c1CCN(Cc1ccc(Br)cc1)C2=O)N1CCOCC1	.	.	.	.	.	.
CCCN(C(=O)Cn1c(=O)oc2cc(Cl)ccc21)c1ccc(C(C)C)cc1	.	?	.	/	.	/
Cc1[nH]c2ccccc2c1/C=N/Nc1ccc(F)cc1F	45µM	32µM	/	/	/	/
Cc1c(Cl)c(C(=O)NNC(=S)NCc2ccco2)nn1C	.	?	.	.	.	.
CCC(C)NC(=O)CSc1nc2c(sc3ccccc32)c(=O)n1Cc1ccccc1Cl (stereo not drawn)	.	.	.	/	.	/
Cc1nc(-[n+]2nc(-c3ccncc3)nn2-c2ccccc2)sc1C	/	/	/	-87.9	/	-91.2
S=c1[nH]nc(-c2ccco2)n1/N=C/c1cccc(Cl)c1Cl	50µM	1.4µM	35µM	.	.	.
CCCN1CNc2c(c(=O)[nH]c(=S)n2CCc2cccc(C)c2C)C1	/	/	.	/	.	/
COCCN1C(=O)/C(=C/c2ccc(OCc3ccc(C(=O)O)cc3)c(OC)c2)SC1=Nc1ccccc1	56µM	50µM	?	.	.	.
